Reference: PubChem BioAssay (NCI)
Compounds without any hit were thinned out: in the full panel of roughly 83,000, 20% have a hit.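 Testing used 96-well plates and a 48-hour single-concentration exposure. Example: -40 means 40% of the starting cells died.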 Calls of active or inactive are those of the source. Rule for the calls: active = growth percent below 10; inactive = the rest.

Legend:
Experiment in all cases: NCI-60 one-dose screen, 48 h (100 = growth as untreated, 0 = no growth, -100 = all killed)
Conditions in all cases: 10 µM unless noted
[1] = tested on: HT29 colon
[2] = tested on: SNB-75 CNS
[3] = tested on: SNB-19 CNS
[4] = tested on: U251 CNS
[5] = tested on: PC-3 prostate
[6] = tested on: SK-MEL-5 melanoma
[7] = tested on: UACC-62 melanoma
[8] = tested on: LOX IMVI melanoma
[9] = tested on: SK-MEL-28 melanoma
[10] = tested on: SK-MEL-2 melanoma
[11] = tested on: EKVX NSCLC
[12] = tested on: SN12C renal
[13] = tested on: UO-31 renal
[14] = tested on: ACHN renal
[15] = tested on: CAKI-1 renal
[16] = tested on: A498 renal
[17] = tested on: CCRF-CEM leukemia
[18] = tested on: MOLT-4 leukemia
[19] = tested on: SR leukemia
[20] = tested on: TK-10 renal

Measured: growth

OC1CCN(CCCOc2c3ccc(Cl)cc3nc3c2oc2ccccc23)CC1
active: [1] -44.3% | [2] -19.1% | [3] 6.3% | [4] -43.3% | [5] -4.93% | [6] -97.8% | [7] -69.7% | [8] -85.8% | [9] -78.6% | [10] -86.3% | [11] -43.4% | [12] 6.58% | [13] -52.1% | [14] -50.1% | [15] -3.51% | [16] -91.3% | [17] 2.24% | [18] -21.5% | [19] -38.5%

COc1ccc(/C=N/Nc2ccnc3cc(Cl)ccc23)cc1Cl
inactive: [11] 12.2% | [16] 36.7%
active: [1] -55.3% | [2] -88.5% | [3] -79.2% | [4] -90.7% | [5] -24.9% | [6] -93.5% | [7] -86.4% | [8] -35.5% | [9] -92.4% | [10] -88% | [12] -70.8% | [13] -90% | [14] -99.8% | [15] -83.5% | [17] -19.8% | [18] -25.3% | [19] -9.69%

CS(=O)(=O)Nc1ccc(-c2nn(-c3ccc(S(C)(=O)=O)cc3)cc2/C=C/C(=O)c2ccc(NC(=O)CO[N+](=O)[O-])cc2)cc1
inactive: [1] 104% | [2] 108% | [3] 100% | [4] 101% | [5] 98.2% | [6] 100% | [7] 100% | [8] 93.2% | [9] 104% | [10] 97.3% | [11] 103% | [12] 109% | [13] 93.9% | [14] 96.1% | [15] 97.7% | [16] 110% | [17] 111% | [18] 107% | [19] 92.1%

CN(C)c1ccc(/C=c2\sc3nc4ccccc4n3c2=O)cc1
inactive: [1] 107% | [2] 105% | [3] 99.3% | [4] 102% | [5] 106% | [6] 101% | [7] 96.5% | [8] 118% | [9] 103% | [10] 118% | [11] 87% | [12] 99.2% | [13] 92.2% | [14] 98% | [15] 93.3% | [16] 85.1% | [17] 13.8% | [18] 103% | [19] 99.7%

CN(C)CCCOc1c2ccc(Cl)cc2nc2c1oc1ccccc12
active: [1] -45.5% | [2] -18.6% | [3] 5.62% | [4] 4.05% | [5] 5.27% | [6] -97.9% | [7] -73.8% | [8] -84.8% | [9] -76.4% | [10] -87.6% | [11] -41.6% | [13] -51.9% | [14] -6.02% | [15] 1.08% | [16] -91.8% | [17] 0.191% | [18] -17% | [19] -34.2%
inactive: [12] 18%

CC(C)(C)Nc1nc2c(OCCc3ccccc3)cccn2c1-c1cccc(F)c1
active: [1] -14.2% | [4] -43.8% | [5] -4.7% | [6] -82.4% | [7] -7.68% | [8] -83.1% | [10] -81.2% | [11] 5.55% | [12] 6.27% | [13] -11% | [20] -6.22% | [14] 5.29% | [15] -11.5% | [16] -18.9% | [17] 3.62% | [18] -0.489% | [19] -0.873%
inactive: [2] 33.2% | [3] 20.4% | [9] 15%

Clc1ccc(Cc2nnc3sc(-c4cccnc4)nn23)cc1
inactive: [1] 102% | [2] 94.4% | [3] 93.3% | [4] 99% | [5] 101% | [6] 96.4% | [7] 91.1% | [8] 96.7% | [9] 109% | [10] 113% | [11] 85.2% | [12] 100% | [13] 71.7% | [14] 96.8% | [15] 84% | [16] 83.9% | [17] 98.9% | [18] 97.2% | [19] 91.1%

CC(C)(C)Nc1nc2c(OCCc3ccccc3)cccn2c1-c1ccc(Cl)cc1
inactive: [1] 24.2% | [2] 51.7% | [3] 19.7% | [4] 11.9% | [7] 11.1% | [9] 29.7% | [12] 10.3% | [20] 20.8% | [15] 29.3% | [16] 56%
active: [5] 3.08% | [6] -71.6% | [8] 2.87% | [10] -33.9% | [13] 0.0667% | [17] 6.47% | [18] 4.83% | [19] 1.41%

N#Cc1nc(-c2ccccc2)oc1S(=O)(=O)N1CCN(CCc2ccccn2)CC1
inactive: [2] 87.2% | [3] 97.7% | [4] 88% | [5] 86% | [6] 97.6% | [7] 83.6% | [9] 43.6% | [10] 108% | [11] 89% | [12] 77.2% | [15] 54.3% | [16] 112%
active: [1] -5.82% | [8] -79.2% | [13] -42.3% | [17] 1.54% | [18] 0.215% | [19] -19.2%

CN(C)CCCNc1c2ccc(Cl)cc2nc2c1oc1ccccc12
active: [1] -22.2% | [6] -98.1% | [8] -83.4% | [11] -26.7% | [12] 6.3% | [14] -36.5% | [15] 6.06% | [16] 8.64% | [18] -1.03% | [19] -18.8%
inactive: [2] 29.9% | [3] 16.5% | [4] 18.8% | [5] 13.7% | [7] 13.4% | [9] 16.4% | [13] 12.3%

Cc1ccc(C(=O)Nc2cccc(C(F)(F)F)c2)cc1Nc1nc(-c2cnccn2)nc2c1cnn2C
active: [10] -4.36%
inactive: [1] 32.9% | [2] 77.4% | [3] 86% | [4] 82.1% | [5] 90.1% | [6] 57.6% | [7] 17.9% | [8] 62.3% | [9] 15.6% | [11] 77.3% | [12] 64.7% | [13] 37.8% | [14] 53% | [15] 48.9% | [16] 53.9% | [17] 78.2% | [18] 43.1% | [19] 39.5%

Cc1nc(-c2cc3ccccc3oc2=O)ccc1C(=O)/C=C/c1ccccn1
active: [1] 2.1% | [4] 8% | [8] -84.5% | [17] 6.22% | [19] -12.6%
inactive: [2] 56.3% | [3] 71.6% | [5] 68.2% | [6] 95.9% | [7] 71.1% | [9] 95.1% | [10] 108% | [11] 84.3% | [12] 47.5% | [13] 58% | [15] 60.6% | [16] 89.2% | [18] 27.1%

Clc1ccc2oc3c(OCCCn4ccnc4)c4ccccc4nc3c2c1
active: [16] 8.47%
inactive: [1] 36.7% | [2] 68.5% | [3] 73.5% | [4] 61.6% | [5] 68.9% | [6] 92.8% | [7] 83.1% | [8] 42.8% | [9] 89.8% | [10] 112% | [11] 71.9% | [12] 56.3% | [13] 43.9% | [15] 38.5% | [17] 59.6% | [18] 24.7% | [19] 32.5%

O=C1Nc2cc(Cl)ccc2/C1=C\c1ccc(OCc2ccc(Br)cc2F)cc1
inactive: [17] 12.9% | [18] 22.7% | [19] 27.4%
active: [1] 0.627% | [2] -72.8% | [3] -41.3% | [4] -68.5% | [5] -57.1% | [6] -12.1% | [7] -74.3% | [8] -92.8% | [9] -63% | [10] -42.8% | [12] -70.1% | [13] -68.7% | [14] -83% | [15] -77.1% | [16] -75.8%

CCOC(=O)c1c(Nc2ccccc2)nn2c(N)c(C#N)c(-c3ccc(Cl)cc3)nc12
inactive: [1] 73.1% | [3] 89.8% | [4] 44.6% | [5] 40.9% | [6] 94.8% | [7] 70% | [8] 49.3% | [9] 78.5% | [10] 87% | [11] 68.9% | [12] 53.1% | [13] 93.8% | [14] 42.1% | [15] 31.5% | [16] 63.3% | [17] 83% | [18] 87.5% | [19] 86.9%
active: [2] -11.2%

O=C(O)CCCCCN1C(=O)/C(=C/c2ccc(O)c(O)c2)SC1=S
inactive: [1] 116% | [2] 95.1% | [3] 96.1% | [4] 103% | [5] 117% | [6] 98.9% | [7] 96.8% | [8] 108% | [9] 102% | [10] 140% | [12] 98.5% | [13] 90.4% | [14] 109% | [15] 102% | [16] 101% | [17] 105% | [18] 106% | [19] 107%

Clc1ccc2c(NCCCn3ccnc3)c3oc4ccccc4c3nc2c1
active: [16] 8.07% | [19] 9.35%
inactive: [1] 19.4% | [2] 47.8% | [3] 57.1% | [4] 19.6% | [5] 47.9% | [6] 76% | [7] 66.1% | [8] 14.4% | [9] 68.2% | [10] 84.9% | [11] 16.1% | [12] 33.2% | [13] 36.2% | [14] 18.1% | [15] 22.1% | [17] 37.4% | [18] 13.3%
